Laboratory results published in PubChem BioAssay (NCATS).
Inconclusive results are not listed. Calls of active or inactive are those of the source. The call rests on the fitted dose curve; in most records, active means well fitted curve in the direction sought with a large enough effect; inconclusive means small, poorly fitted or top-dose-only effect, or another doubt; inactive means no such curve, though single readings can be large; an effect the other way counts as inactive or inconclusive.

Columns and labels:
[1] = biological target: Luciferin 4-monooxygenase (Photinus pyralis) (UniProt P08659); test: Biochemical firefly luciferase enzyme assay for NPC (AID 624030);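 further: purified P. pyralis luciferase at 10 nM with luciferin and ATP substrate; nearly all actives have a fitted effect of over 70% in size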
How it was run: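 Direct inhibition of firefly luciferase enzyme (10 nM final, 50 mM Tris Acetate) assessed by luminescence within 5 minutes. Percent activity scaled between DMSO and PTC124 positive control, with concentration-effect curves classified by fit quality and response.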

[2] = S16 Schwann cell viability assay (CellTiter-Glo assay) (AID 624031);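 further: native untransfected S16 rat Schwann cells; cellular ATP luminescence as a viability measure; nearly all actives have a fitted effect of over 70% in size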
How it was run: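 Concentration-effect curves come from CellTiter-Glo luminescence of S16 rat Schwann cells after 24 h compound exposure. Each reading was normalized to DMSO wells (0%) and wells without cells, and curves were ranked by r2 and response magnitude.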

[3] = S16 Schwann cell PMP22 intronic element firefly luciferase assay (AID 624032); further: potency means the concentration at half of the fitted maximal effect; nearly all actives have a fitted effect of over 30% in size
How it was run: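 Luciferase reporter of PMP22 intronic-element expression in stably transfected S16 rat Schwann cells, read by ONE-Glo luminescence after 24 h compound exposure at 37 C. Activity scaled between DMSO (0%) and positive-control PTC124; concentration-effect curves quality-classified.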

7G8 = test: qHTS profiling for inhibitors of Plasmodium falciparum proliferation (AID 504749); further: nearly all actives have a fitted effect of over 60% in size; further: potency means the concentration at half of the fitted maximal effect; conditions: P. falciparum in erythrocytes, SYBR Green DNA, 72 h; series mostly up to 28.7 µM
How it was run: (§1)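 SYBR Green fluorescence of parasite DNA, read after lysis and overnight dark incubation, measured growth over 72 h in erythrocyte culture at 0.3% parasitemia and 2.5% hematocrit. Data normalised to DMSO and 0.29 uM artemisinin, with plate-drift correction.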

CP335 = test: as above; conditions: P. falciparum in erythrocytes, SYBR Green DNA, 72 h; series mostly up to 28.7 µM
How it was run: as §1

Dd2 = test: as above; conditions: P. falciparum in erythrocytes, SYBR Green DNA, 72 h; series mostly up to 28.7 µM
How it was run: as §1

ICS = test: as above; conditions: P. falciparum in erythrocytes, SYBR Green DNA, 72 h; series mostly up to 28.7 µM
How it was run: as §1

JCK = test: as above; conditions: P. falciparum in erythrocytes, SYBR Green DNA, 72 h; series mostly up to 28.7 µM
How it was run: as §1

Measured: Potency

Luciferin 4-monooxygenase (Photinus pyralis), sequence (P08659 whole entry, looked up): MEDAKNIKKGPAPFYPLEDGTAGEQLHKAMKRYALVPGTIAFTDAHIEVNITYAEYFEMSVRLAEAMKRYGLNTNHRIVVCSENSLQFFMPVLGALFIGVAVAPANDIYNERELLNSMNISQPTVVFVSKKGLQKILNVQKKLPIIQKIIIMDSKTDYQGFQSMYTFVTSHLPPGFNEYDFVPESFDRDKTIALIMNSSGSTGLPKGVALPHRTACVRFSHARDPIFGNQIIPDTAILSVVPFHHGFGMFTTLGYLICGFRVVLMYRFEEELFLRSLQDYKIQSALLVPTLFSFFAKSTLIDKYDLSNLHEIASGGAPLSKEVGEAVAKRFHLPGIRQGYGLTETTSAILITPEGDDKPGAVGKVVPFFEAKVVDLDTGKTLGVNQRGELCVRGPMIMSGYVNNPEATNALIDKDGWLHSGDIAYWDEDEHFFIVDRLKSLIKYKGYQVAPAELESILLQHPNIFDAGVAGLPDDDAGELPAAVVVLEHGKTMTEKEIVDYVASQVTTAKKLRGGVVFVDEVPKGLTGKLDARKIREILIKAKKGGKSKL

C=C(NC(=O)C(=C)NC(=O)c1csc(C2=N[C@@H]3c4csc(n4)[C@@H]4NC(=O)c5csc(n5)[C@@H]([C@](C)(O)[C@H](C)O)NC(=O)[C@@H]5CSC(=N5)/C(=C/C)NC(=O)[C@@H]([C@H](C)O)NC(=O)c5csc(n5)[C@]3(CC2)NC(=O)[C@@H](C)NC(=O)C(=C)NC(=O)[C@@H](C)NC(=O)[C@@H]([C@@H](C)CC)N[C@H]2C=Cc3c([C@H](C)O)cc(nc3[C@@H]2O)C(=O)O[C@H]4C)n1)C(N)=O
active: [3] 8.7 µM | 7G8 3.16 µM | CP335 2.28 µM | Dd2 1.12 µM | ICS 3.16 µM
inactive: [1] | [2] | JCK
